The inhibition is the drop in the measured response relative to a control, in per cent.

Structures are written as SMILES. The whole screen tested about 330,000 compounds, of which about 4,100 (1.2%) were called active. Rule as the data show it: active = inhibition above about 50%; inactive = the rest. The entries come from a sample that favours actives as a whole.

Sequence of Sentrin-specific protease 8 (Homo sapiens) (Q96LD8 whole entry, looked up): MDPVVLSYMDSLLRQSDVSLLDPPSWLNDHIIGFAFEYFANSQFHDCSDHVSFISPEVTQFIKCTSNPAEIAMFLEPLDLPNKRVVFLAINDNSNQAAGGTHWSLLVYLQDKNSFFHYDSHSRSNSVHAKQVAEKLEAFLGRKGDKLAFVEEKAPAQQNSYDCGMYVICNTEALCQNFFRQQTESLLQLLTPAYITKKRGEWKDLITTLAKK

The assay has as its target Sentrin-specific protease 8 (Homo sapiens) (UniProt Q96LD8). As to the kind of experiment: blockers of human SENP8 peptidase activity – biochemical, luminescence, primary screen (AID 2540). The conditions noted are these: purified SENP8, Z-RLRGG-aminoluciferin cleavage, at 10 µM, hits give high values.
As for `CC1(C)CC(N(Cc2ccccc2)C(=O)Cc2ccccc2)CCO1` (stereo not given), the inhibition was -3.89% (inactive). The result for `CC(=O)c1cnc(SCC(=O)O)nc1C` reads 6.9% (inactive); that for `CCCCOc1ccc(-c2nnc(-c3ccco3)o2)cc1`, 64.8% (active).

For `Cc1[nH]n(-c2ccccc2)c(=O)c1N=Nc1ccccc1C(=O)N1CCCCC1`, the inhibition was -1.4% (inactive). As for `CC(C)(C)NC(=O)CN(Cc1cccs1)C(=O)CNS(=O)(=O)c1ccccc1`, the inhibition is 2.68% (inactive). The result for `COC(=O)Cc1ccc(OCC(=O)NC2CCCC2)cc1` reads -7.77% (inactive); that for `CSc1ccc(/C=N/NC(=O)c2cccc(Cl)c2)cc1`, 89.4% (active).

With `O=C(O)c1ccc(N=NN2CCOCC2)cc1`, the inhibition is 1.65% (inactive). The result for `CC(C(=O)N1CCOCC1)N1c2cccc3cccc(c23)S1(=O)=O` (stereo not given) reads 3.41% (inactive); that for `Nc1[nH]c(=S)nc2nc(-c3ccccc3)c(-c3ccccc3)nc12`, -9.6% (inactive). The result for `COC(C/C=C/C(=O)[C@@H](C)OCc1ccccc1)OC` reads -1.1% (inactive). With `Cc1[nH]n(-c2ccc([N+](=O)[O-])cc2)c(=O)c1C=NCCN1CCN(C(=O)c2ccccc2F)CC1`, the inhibition was 64.8% (active). The result for `O=CN1CCN(C(=O)c2ccc(Br)o2)CC1` reads 0.91% (inactive). On to `O=C(NCc1ccccc1Cl)C1CCCN1S(=O)(=O)c1ccc(F)cc1` (stereo not given), for which the inhibition is -7.31% (inactive). The result for `CCOCCc1nn2c(=O)cc(CSCC(=O)Nc3cccc(C)c3C)nc2s1` reads -0.564% (inactive); that for `O=C1/C(=C/c2cccs2)SC(=S)N1C1CCS(=O)(=O)C1` (stereo not given), 10.2% (inactive). Regarding `COc1ccc(C(=O)Nc2cccc(S(C)(=O)=O)c2)cc1`, the inhibition was -4.36% (inactive). The result for `CC(C)CC(=O)N/C(N)=N/c1nc2ccccc2s1` reads 17% (inactive). The result for `COc1ccccc1N1CC(O)=C(c2nc3ccccc3s2)C1=N` reads -8.72% (inactive); that for `O=C(Cc1ccccc1)NNS(=O)(=O)c1ccc([N+](=O)[O-])cc1`, -1.17% (inactive). The result for `O=C(N/N=C/c1ccc(OC(=O)c2ccccc2Cl)cc1)c1ccc(O)cc1` reads 1.64% (inactive); that for `Cc1ccc(S(=O)(=O)N2CCCCC2)cc1C(=O)N1CCN(CCO)CC1`, 4.2% (inactive); that for `COc1cc(NC(=O)c2ccc3c(c2)OCO3)ccc1NC(=O)c1cccs1`, -17.4% (inactive).

Consider `O=C(Nc1cc2c3c(c1)CC(=O)N3CCC2)c1ccccc1F`, for which the inhibition was 3.3% (inactive). The result for `CCCCCc1ccc(-c2ccc(OCC)cc2)nc1` reads -5.58% (inactive). The result for `O=C(CNS(=O)(=O)c1ccc(Br)s1)NCc1ccc2c(c1)OCO2` reads -11.1% (inactive); that for `Cc1ccc(C)c(NC(=O)NNC(=O)c2ccc3ccccc3c2O)c1`, -2.4% (inactive). Take `CCN(CC)CCn1c2c(c(SCC(=O)Nc3nc4ccccc4s3)nc1=O)CCCC2`: the inhibition was 3.66% (inactive). For the compound `O=c1[nH]cnc(O)c1C(c1ccc(F)cc1)c1c(O)nc[nH]c1=O`, the inhibition was -12.7% (inactive).

`Cc1cc(C)c(C#N)c(SCS(=O)c2ccc(C(C)(C)C)cc2)n1` (stereo not given): the inhibition is -4.22% (inactive). The result for `Cc1oc(-c2cccc(Cl)c2)[n+]([O-])c1C` reads -7.45% (inactive); that for `CNC(=O)c1cc2c(ccc3ccccc32)oc1=N`, -3% (inactive); that for `Nc1ccc2nn(-c3ccc(Cl)cc3)nc2c1`, 86.7% (active). The result for `CC1(c2ccc3ccccc3c2)NC(=O)NC1=O` (stereo not given) reads -0.811% (inactive); that for `CC(=O)Nc1ccc(/C=C/C(=O)c2ccccc2)cc1`, -16.7% (inactive); that for `Cc1nn(CC(=O)Nc2ccc(C#N)cc2)c(C)c1[N+](=O)[O-]`, -9.74% (inactive). The result for `CC1CN(C(=S)SCC(=O)c2ccccc2)CC(C)O1` (stereo not given) reads 1.35% (inactive).

Regarding `CC(OC(=O)c1ccc(NS(=O)(=O)c2ccc3[nH]c(=O)[nH]c3c2)cc1)C(=O)Nc1cccc(Cl)c1Cl` (stereo not given), the inhibition was -9.53% (inactive). The result for `Cc1ccc(S(=O)(=O)N2CCCCC2)cc1NC(=O)c1cccnc1` reads -12.3% (inactive).

As for `O=C(COC(=O)c1cnc(Cl)c(Cl)c1)NCc1ccco1`, the inhibition was -1.98% (inactive). The result for `Cc1nc2nc(CSc3nc4ccccc4s3)cc(=O)n2[nH]1` reads -14.3% (inactive). The result for `Cc1cccc2cc3c(N)c(C(=O)N4CCCc5ccccc54)sc3nc12` reads -4.99% (inactive); that for `CNc1nc(Nc2ccc(C)c(Cl)c2)nc(N)c1[N+](=O)[O-]`, 96.8% (active).

In the case of `COc1ccc(/C=C2\SC(=S)N(CC(=O)NNC(=O)c3ccncc3)C2=O)cc1`, the inhibition is -3.25% (inactive).

As for `CC(=C/c1ccccc1)/C=N/NC(=O)c1cc(C)oc1C`, the inhibition was 73.3% (active). As to `CCOc1ccccc1C1CC(c2ccc(Cl)cc2)Nc2nc(N)nn21` (stereo not given), the inhibition was 0.924% (inactive). The result for `Cc1cc(NC(=O)c2ccc(F)cc2)ccc1NC(=O)c1ccco1` reads 55.5% (active); that for `Cc1cccc(NS(=O)(=O)c2cccc(C(=O)NNC(=O)c3ccccc3O)c2)c1`, 50.1% (active); that for `CCN1C(=O)C(C(=O)NC(C)c2ccccc2)C2CC1(C)Oc1ccccc12` (stereo not given), 7.17% (inactive). The result for `CN1CCC(N(C)S(=O)(=O)c2ccc(NC(=O)c3cccc(C#N)c3)cc2)CC1` reads -1.55% (inactive); that for `COc1cc(OC)cc(-c2c(C#Cc3ccsc3)c3cc(-c4ccc(OC)cc4F)ccc3n2C)c1`, -6.93% (inactive). In the case of `COc1cccc(C(=O)Nc2nc3ccc(S(C)(=O)=O)cc3s2)c1`, the inhibition is 82.5% (active). The result for `CCOC(=O)C1(Cc2cccc(OC)c2)CCN(Cc2csc(C(C)=O)c2)CC1` reads -11.2% (inactive); that for `O=c1[nH]c(CCl)nc2cc(-c3ccc(Cl)cc3)sc12`, 90.6% (active). For `Cc1cnc(NC(=O)c2ccccn2)s1`, the inhibition is 66.9% (active). Take `COc1ccc(/C=N/OCC(=O)N(Cc2ccccc2)c2ccccc2C(=O)O)cc1`: the inhibition is -0.249% (inactive). `O=c1c2ccccc2ncn1/N=C/c1ccccc1`: the inhibition was 80.9% (active). The result for `O=C(CCc1nc2ccccc2c(=O)[nH]1)OCC(=O)c1cccc(Cl)c1` reads -5.04% (inactive); that for `COc1ccc(NC(=O)CN(C)C(=O)Cc2coc3cc(C)c(C)cc23)cc1`, -3.13% (inactive). The result for `O=C(COC(=O)c1cnccn1)Nc1cccc2ccccc12` reads 1.04% (inactive).

For the origin of these results see PubChem BioAssay AID2540 (Sanford-Burnham Center for Chemical Genomics, 2010).
